Out of some 93,000 compounds screened, about 65 (0.07%) were called active.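 How the source made its calls: active means 10 µM primary screen giving 50% or more activity, confirmed by 40% or more on retest at that dose; inactive means the rest.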 Many of the other results were omitted from the sample, so actives are more common in it than they were.

The target in the experiment is Integrin beta-2 (Homo sapiens) + Integrin alpha-M (Homo sapiens) (UniProt P05107+P11215). Briefly: agonists of integrin CD11b/CD18-fibrinogen binding – K562 cells, luminescence, primary screen (AID 1499). The following applies: K562 CD11b/CD18 adhesion to fibrinogen, ATPlite luminescence; at 10 µM; active compounds read high.
Chain of Integrin beta-2 (Homo sapiens) + Integrin alpha-M (Homo sapiens) (P05107 whole entry, looked up, other chains not shown): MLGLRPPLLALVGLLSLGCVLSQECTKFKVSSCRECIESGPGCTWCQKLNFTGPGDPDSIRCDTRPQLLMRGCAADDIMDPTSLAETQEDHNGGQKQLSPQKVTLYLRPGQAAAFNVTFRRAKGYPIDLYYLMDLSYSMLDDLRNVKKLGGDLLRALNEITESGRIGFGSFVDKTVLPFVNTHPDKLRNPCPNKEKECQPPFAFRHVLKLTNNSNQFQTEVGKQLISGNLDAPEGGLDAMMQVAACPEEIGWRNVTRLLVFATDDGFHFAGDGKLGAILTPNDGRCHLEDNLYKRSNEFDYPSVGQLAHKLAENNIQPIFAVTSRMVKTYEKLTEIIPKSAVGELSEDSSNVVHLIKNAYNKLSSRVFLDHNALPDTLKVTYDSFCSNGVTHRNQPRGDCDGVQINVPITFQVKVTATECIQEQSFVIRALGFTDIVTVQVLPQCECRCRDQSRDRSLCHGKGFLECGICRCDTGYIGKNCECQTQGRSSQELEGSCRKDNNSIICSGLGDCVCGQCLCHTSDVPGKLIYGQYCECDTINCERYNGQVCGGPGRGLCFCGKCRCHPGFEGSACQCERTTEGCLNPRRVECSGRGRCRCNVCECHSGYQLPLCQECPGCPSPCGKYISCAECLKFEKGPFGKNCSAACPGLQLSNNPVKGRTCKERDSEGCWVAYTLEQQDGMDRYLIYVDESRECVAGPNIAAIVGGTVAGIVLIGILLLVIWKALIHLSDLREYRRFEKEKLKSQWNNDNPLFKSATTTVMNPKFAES
In the case of `Brc1ccc(-c2csc(N/N=C/c3ccc4c(c3)OCO4)n2)cc1`, the activation is 18.4% (inactive).
`CC(=O)Nc1ccc(NC(=S)NC(=O)c2ccc([N+](=O)[O-])c(C)c2)cc1`: the activation was 0.9% (inactive).
Regarding `CCc1nnc(NC(=O)C2CC(=O)N(c3ccc4c(c3)OCCO4)C2)s1` (stereo unspecified), the activation was 5% (inactive).
`Cc1nn(C)c(Oc2ccccc2)c1CCNS(=O)(=O)c1ccc(F)cc1`: the activation is 4.8% (inactive).
The figure for `CCOC(=O)C1CCN(c2ccc(C(=O)O)cc2[N+](=O)[O-])CC1` is -3.3% (inactive); for `O=C1N(c2ccc(Cl)cc2)C(c2ccc(Cl)cc2)N2CCCN12` (stereo unspecified) it is 3.2% (inactive).
The figure for `O=C(CCCCn1c(=O)[nH]c2ccccc2c1=O)NCc1ccc2c(c1)OCO2` is -2% (inactive); for `CC(=O)Nc1ccc(Nc2c([N+](=O)[O-])cc(S(C)(=O)=O)cc2[N+](=O)[O-])cc1` it is -0.7% (inactive).
The figure for `CCOC(=O)c1oc2c(CN3CCN(C)CC3)c(O)ccc2c(=O)c1-c1ccc(Br)cc1` is 2% (inactive); for `CCCN(CCC)c1c([N+](=O)[O-])c(=O)oc2ccccc12` it is 2.9% (inactive); for `CN(C)CCCO/N=C(\c1ccccc1)c1ccncc1` it is 3.7% (inactive).
As for `CC(=C/c1ccccc1)/C=N/NC(=O)c1cc(C)oc1C`, the activation is -1.7% (inactive).
As for `Cc1cccc(CC(=O)N2CCN=C2SCc2ccc([N+](=O)[O-])cc2)c1`, the activation was 5.7% (inactive).
The figure for `CC(=O)Nc1ccc(S(=O)(=O)N2CCN(c3ccc([N+](=O)[O-])c(NCCN4CCOCC4)c3)CC2)cc1` is 8.9% (inactive); for `Cc1cccc(OCc2ccc(C(=O)Nc3ccc(F)cc3)cc2)c1` it is -6.2% (inactive).
The figure for `Cc1cccc(NC(=S)Nc2ccc3cn[nH]c3c2)c1` is 0.1% (inactive); for `COc1ccc([N+](=O)[O-])cc1NC(=O)c1ccc(N(Cc2ccccc2C)S(C)(=O)=O)cc1` it is 0.6% (inactive).
The figure for `CN(C)CCCNC(=S)NCc1ccc(Cl)cc1` is 2.8% (inactive).
On to `C/C(=N\NS(=O)(=O)c1ccc(Cl)cc1)c1ccc(NC(=O)c2ccco2)cc1`, for which the activation was -2.4% (inactive).
Take `COc1ccc(C(=O)OCC(=O)NC(=O)CCSc2ccccc2)cc1`: the activation was 0.6% (inactive).
`CCOc1ncccc1C(=O)N(C)CC(=O)Nc1ccc(F)cc1`: the activation was -3.5% (inactive).
Consider `Cc1ccc(NC(=O)Nc2ccccc2)c(Br)c1`, for which the activation is 12.1% (inactive).
As for `COc1ccc([N+](=O)[O-])cc1NC(=O)C(C)OC(=O)C1c2ccccc2Oc2ccccc21` (stereo unspecified), the activation is -2.2% (inactive).
The figure for `O=C(NCCc1ccccn1)c1cc(-c2ccc(Cl)cc2)nc2ccccc12` is 0.7% (inactive); for `O=C(COC(=O)CSc1nnc(-c2ccc(Cl)cc2)o1)Nc1cc(Cl)cc(Cl)c1` it is 25.1% (inactive).
The figure for `Cc1ccc(NC(=O)CN(C)Cc2ccc(F)cc2)c([N+](=O)[O-])c1` is -1% (inactive).
Consider `Cc1ccc(OCC(=O)Nc2ccccc2Sc2ccc(Cl)cc2)c([N+](=O)[O-])n1`, for which the activation is -1% (inactive).
The figure for `C=CCn1c(SCn2nnc3ccccc3c2=O)nnc1-c1ccc(Cl)cc1` is 4.1% (inactive); for `N#C/C(=C/c1cccc([N+](=O)[O-])c1)c1nnc2n1CCCCC2` it is 1.1% (inactive).
As for `COc1ccc(C2c3c(C)nn(-c4ccccc4)c3NC(=O)N2c2ccccc2)cc1` (stereo unspecified), the activation was -1.5% (inactive).
In the case of `CC(C)CCSc1ncnc2c1oc1nc3c(cc12)COC(C)(C)C3`, the activation is 6.2% (inactive).
The figure for `COC(=O)c1ccc(C(=O)OC)c(NC(=S)N2CCN(c3cc(Cl)ccc3C)CC2)c1` is -1.1% (inactive); for `COc1cccc(NC(=O)C(Sc2nc3ccccc3c(=O)n2CC(C)C)c2ccccc2)c1` (stereo unspecified) it is 1% (inactive).
Take `C/C(CC1CC(C)(C)OC1=O)=N/Nc1nc(-c2ccccc2)cs1` (stereo unspecified): the activation was -0.2% (inactive).
The figure for `O=C(Nc1ccccc1F)c1ccccc1-c1ccccc1` is 0.5% (inactive); for `O=C(Oc1ccccc1Cl)c1ccc(N2CCOCC2)c([N+](=O)[O-])c1` it is -0.9% (inactive); for `COCCn1c(C)cc(C2=NNC(=Nc3ccc(F)cc3)SC2)c1C` it is 120% (active).
The figure for `Cc1csc(=Nc2ccccc2)n1CCO` is 0.8% (inactive); for `C/C(=N\NC(=O)CCn1nc(C)cc1C)C(C)(C)C` it is 2.8% (inactive); for `Cc1ccc(S(=O)(=O)C2C(=O)NC3(C)CC2c2ccccc2O3)cc1` (stereo unspecified) it is 0.7% (inactive).
For the compound `CCn1c2ccccc2c2cc(NC(=O)COC(=O)c3ccccc3Br)ccc21`, the activation was 0.6% (inactive).
The figure for `CCCCC(O)(CCCC)C(=O)NN(C(=O)CCl)c1ccccc1` is 3.4% (inactive).
The figure for `Cc1ccc(-n2c(C)cc(C(=O)CSc3nnc4ccccn34)c2C)cc1` is -2.4% (inactive); for `COc1ccc(NS(=O)(=O)c2ccc(NC(=O)c3ccc(N(C)S(C)(=O)=O)cc3)cc2)cc1` it is -3.8% (inactive); for `CC(C)NC(=S)N1CCN(S(C)(=O)=O)CC1` it is 0.6% (inactive).
Regarding `Cc1cc([N+](=O)[O-])ccc1NC(=O)C1CCCO1` (stereo unspecified), the activation was 1.8% (inactive).
The figure for `Cc1ccc(NC(=O)CC2C(=O)N(Cc3ccccc3)C(=S)N2NC(=O)c2cccc(F)c2)c(C)c1` (stereo unspecified) is 2.6% (inactive).
With `CC(NC(=O)CSc1nc2c(cc1C#N)CN(C)CC2)c1ccccc1` (stereo unspecified), the activation is -1.5% (inactive).
`COc1ccc(OC)c(/C=C/C(=O)OCC(=O)Nc2ccc3c(c2)OCCO3)c1`: the activation was -3.7% (inactive).
In the case of `O=C(CSc1nc2ccccc2[nH]1)Nc1nc(-c2ccccc2)c(-c2ccccc2)o1`, the activation is -6.7% (inactive).
Turning to `N#Cc1c(-c2ccc(F)cc2)cc(C2CC2)nc1SCC(=O)c1cccs1`, the activation was 12.6% (inactive).
The figure for `CCc1nnc(NC(=O)[C@@H](NC(=O)c2cccc(C)c2)C(C)C)s1` is -1.2% (inactive); for `Cc1nc(-c2ccc(NC(=O)c3cccs3)cc2)cs1` it is -4.6% (inactive).
For `COc1ccc(OCC(O)CNC(=O)Nc2ccc(Cl)cc2)cc1` (stereo unspecified), the activation is 7.7% (inactive).
Take `O=C(CN1CCN(c2ccccn2)CC1)N1CCc2ccccc21`: the activation is 3.8% (inactive).
Turning to `Cc1ccc(S(=O)(=O)N2CCN(CC(=O)N/N=C/c3cc([N+](=O)[O-])ccc3Cl)CC2)cc1`, the activation is -2.8% (inactive).
Take `COc1cc(OC)c(C(=O)OC(C)C(=O)Nc2cc(C(F)(F)F)ccc2Cl)cc1OC` (stereo unspecified): the activation was 4.1% (inactive).
The figure for `COc1ccc(/C(N)=N/OC(=O)Cc2ccccc2)cc1` is -3.3% (inactive).
The figure for `Cc1ccc(-c2nn(-c3ccccc3)cc2C(=O)Nc2cccc(S(=O)(=O)N3CCOCC3)c2)cc1` is -0.1% (inactive).
The figure for `COCCCNC(=O)Cn1cc(/C=C(\C#N)C(=O)N2CCN(c3ccccc3)CC2)c2ccccc21` is 0% (inactive); for `CC(Sc1nc2cc(Cl)ccc2s1)C(=O)Nc1ccc2c(c1)OCO2` (stereo unspecified) it is 0.6% (inactive); for `O=C(Cc1ccc(-c2ccccc2)cc1)NC(c1ccccc1)c1ccccc1` it is 0.5% (inactive).
`CSCC[C@H](NC(=O)OC(C)(C)C)C(=O)N/N=C/c1cc2ccc(C)cc2nc1Cl`: the activation is 1.8% (inactive).
The figure for `N#CCOc1ccc(C2=NO[C@@H]3[C@@H]4C[C@@H]([C@H]5C(=O)N(c6ccc7c(c6)OCO7)C(=O)[C@@H]45)[C@H]23)cc1` is 0.6% (inactive); for `COc1ccc(Nc2nc(N)nc(CSC(=S)N3CCC(C)CC3)n2)cc1` it is 2.4% (inactive); for `CC1CCN(c2ccc(C(=O)NCc3ccc4c(c3)OCO4)cc2[N+](=O)[O-])CC1` it is 0.5% (inactive).
With `O=C(Nc1nnc(SCc2ccccc2Cl)s1)c1cccc([N+](=O)[O-])c1`, the activation is -9.7% (inactive).
As to `COc1ccc(-c2csc(NC(=O)COC(=O)Cc3ccc(Cl)cc3Cl)n2)cc1`, the activation was -1.1% (inactive).
`O=C(Oc1ccc([N+](=O)[O-])cc1)c1ccc(Cl)c(S(=O)(=O)N2CCCCC2)c1`: the activation was -4.7% (inactive).
Regarding `CC(C)(C)OC(=O)N/N=C/c1ccc(C(=O)O)cc1`, the activation is 0.2% (inactive).
The figure for `CCOC(=O)c1c(NC(=S)Nc2ccccc2C)sc2c1CCC2` is 2.8% (inactive); for `Oc1c(Br)cccc1/C=N/Nc1c(F)c(F)c(F)c(F)c1F` it is -10.4% (inactive).
Regarding `Cc1ccc(-n2c(SCC(=O)N3c4ccccc4Sc4ccccc43)nnc2-c2ccncc2)cc1`, the activation was 7.2% (inactive).
With `CC(=O)N1CCN(CC(=O)Nc2ccc(SC(F)F)cc2)CC1`, the activation is 2.9% (inactive).
The figure for `CNc1ccc(NC(C)=O)cc1[N+](=O)[O-]` is 2.9% (inactive); for `N#Cc1c(NC(=O)c2ccc(N3CCOCC3)c([N+](=O)[O-])c2)sc2c1CCCC2` it is -0.4% (inactive).
The figure for `Cc1cc2oc(=O)cc(CN3CCN(S(=O)(=O)c4cccs4)CC3)c2cc1C(C)C` is -0.5% (inactive); for `COc1ccc2oc(-c3cccc(NC(=O)CSc4ccc(Cl)cc4)c3)nc2c1` it is 13.1% (inactive); for `CCOc1ccc(/C=N/OCC(=O)NCc2cccs2)cc1` it is -0.5% (inactive).
In the case of `COc1ccc(NC(=O)CN2C(=O)C(c3ccccc3)=NC23CCCCCC3)cc1OC`, the activation was -1.4% (inactive).
The figure for `CCOC(=O)c1cnc2ccc(F)cc2c1Nc1ccc2c(c1)OCCO2` is 4.3% (inactive).
The figure for `CCOC(=O)NC(=O)CSc1nnc(SCCC(=O)O)s1` is -3.3% (inactive); for `CCCOC(=O)c1c(NC(=O)c2cnn3c2NC(c2ccccc2)CC3C(F)(F)F)sc2c1CCCC2` (stereo unspecified) it is 62.7% (inactive); for `OCC(CO)(CO)NCc1ccc(-c2ccccc2)cc1` it is 4.4% (inactive).
The figure for `COc1ccccc1CN(C)C(=O)C1(c2ccc(Cl)cc2)CC1` is 11.3% (inactive); for `Cc1ccc(-c2nc(C)sc2CC(=O)OCC(=O)Nc2c(F)cccc2F)cc1` it is -4% (inactive); for `CCCn1c(C)cc(/C=C(\C#N)C(=O)OCC(=O)Nc2cc(OC)c(OC)c(OC)c2)c1C` it is 3% (inactive).
`O=C1N(Cc2ccc3c(c2)OCO3)c2ccccc2C1(O)c1c[nH]c2ccccc12` (stereo unspecified): the activation was 65.9% (active).
The figure for `CC(C)N1C(=O)N(c2ccccc2)C(C)(O)CC1(C)C` (stereo unspecified) is 3.2% (inactive).
For `O=C(COC(=O)Cn1cnc2ccccc2c1=O)NCC12CC3CC(CC(C3)C1)C2`, the activation is 5.2% (inactive).
As to `COc1ccc(NS(=O)(=O)c2ccc(NC(=S)NC(=O)/C=C/c3ccc(C)cc3)cc2)nn1`, the activation is 3.8% (inactive).
